Experimental data published in PubChem BioAssay AID1004 (SRMLSC, 2008).
Values without a mark were called inactive.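 Rule for the calls: active = viability at 10 µM of 29.74% or lower, 3 SD below the compound median; inactive = the rest.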

test: viability of HCT116 lacking mutant beta-catenin – cell-based, DP diverse set, validation, pilot screen (AID 1004); conditions: HCT116 (mutant beta-catenin deleted) viability, CellTiter-Glo, 60 h; at 10 µM; stronger effect = lower value

Row | SMILES | viability
1 | CN1C2CCC1CC(OC(=O)C(CO)c1ccccc1)C2 (stereo not drawn) | 97.1%
2 | Cc1ccc(Cl)c(Nc2ccccc2C(=O)O)c1Cl | 98.9%
3 | Nc1c(N=Nc2ccc(-c3ccc(N=Nc4cc(S(=O)(=O)O)c5ccccc5c4N)cc3)cc2)cc(S(=O)(=O)O)c2ccccc12 | 83%
4 | Cn1cnc2c(NCc3ccccc3)nc(NCCO)nc21 | 103%
5 | C[C@@H]1CC[C@]2(C(=O)O)CC[C@]3(C)C(=CCC4[C@@]5(C)C[C@@H](O)[C@H](O)[C@@](C)(CO)C5[C@H](O)C[C@]43C)C2[C@H]1C (stereo partly drawn) | 95.4%
6 | COc1ccc2c(c1)c(CC(=O)O)c(C)n2C(=O)c1ccc(Cl)cc1 | 101%
7 | COc1ccc(Cl)cc1C(=O)NCCc1ccc(S(=O)(=O)NC(=O)NC2CCCCC2)cc1 | 97%
8 | C=C1CC[C@H](O)C/C1=C/C=C1\CCC[C@]2(C)[C@@H]([C@H](C)CCCC(C)C)CC[C@@H]12 | 104%
9 | COC(=O)CCc1c(C)[nH]c(C(=O)OCc2ccccc2)c1C | 100%
10 | Nc1c2c(nc3ccccc13)CCCC2 | 99.8%
11 | COc1ccc2nc(S(=O)Cc3ncc(C)c(OC)c3C)[nH]c2c1 (stereo not drawn) | 96.8%
12 | CC1=C(/C=C/C(C)=C/C=C/C(C)=C/C=C/C=C(C)/C=C/C=C(C)/C=C/C(=O)[C@]2(C)C[C@@H](O)CC2(C)C)C(C)(C)C[C@H](O)C1 | 95.5%
13 | C[C@@H]1CC2C3CCC4=CC(=O)C=CC4(C)[C@@]3(F)[C@@H](O)CC2(C)[C@@]1(O)C(=O)CO (stereo partly drawn) | 99.5%
